# Test results published in the supplement of paper PMC11732987, “Enantioselective OTUD7B fragment discovery through chemoproteomics screening and high-throughput optimisation” (Communications Chemistry, 2025).
# A number with no mark means an inactive call.
# Tests used:
# Assay in all cases: log2 ratio of Biotin-Ahx-Ub-VS probe labelling (fragment/DMSO); higher = less target engagement (more negative = stronger competition), active = hit call of the paper (q ≤ 0.05, log2 ratio ≤ -1)
# Details in all cases: compound concentration: 200 uM; treatment time: 3 h
# OTUD6B = biological target: T1, OTUD6B (UniProt Q8N6M0)
# T1 sequence (whole entry): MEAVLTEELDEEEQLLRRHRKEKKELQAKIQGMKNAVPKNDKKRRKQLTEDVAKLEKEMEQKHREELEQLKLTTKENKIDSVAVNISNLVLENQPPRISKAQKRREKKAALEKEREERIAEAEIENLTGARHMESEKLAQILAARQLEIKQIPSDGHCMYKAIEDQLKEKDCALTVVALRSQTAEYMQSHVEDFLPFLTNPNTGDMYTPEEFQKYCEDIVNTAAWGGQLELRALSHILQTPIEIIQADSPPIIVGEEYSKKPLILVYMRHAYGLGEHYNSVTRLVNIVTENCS
# How it was run: (§1)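 Fragment (200 µM) or vehicle was incubated for 3 h with triplicate HEK293T lysate samples of 495 µg, which were then treated with Biotin-Ahx-Ub-VS at 0.5 µM final for 1 h. Labelled DUBs were enriched on NeutrAvidin, digested with LysC and trypsin, and analysed by diaPASEF LC-MS/MS. Values are average log2 fragment/vehicle ratios from an unpaired t-test on global-median-normalised Spectronaut label-free quantities, using proteins with ≥2 unique peptides.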
# OTUD7B = biological target: T2, OTUD7B (UniProt Q6GQQ9)
# T2 sequence (whole entry): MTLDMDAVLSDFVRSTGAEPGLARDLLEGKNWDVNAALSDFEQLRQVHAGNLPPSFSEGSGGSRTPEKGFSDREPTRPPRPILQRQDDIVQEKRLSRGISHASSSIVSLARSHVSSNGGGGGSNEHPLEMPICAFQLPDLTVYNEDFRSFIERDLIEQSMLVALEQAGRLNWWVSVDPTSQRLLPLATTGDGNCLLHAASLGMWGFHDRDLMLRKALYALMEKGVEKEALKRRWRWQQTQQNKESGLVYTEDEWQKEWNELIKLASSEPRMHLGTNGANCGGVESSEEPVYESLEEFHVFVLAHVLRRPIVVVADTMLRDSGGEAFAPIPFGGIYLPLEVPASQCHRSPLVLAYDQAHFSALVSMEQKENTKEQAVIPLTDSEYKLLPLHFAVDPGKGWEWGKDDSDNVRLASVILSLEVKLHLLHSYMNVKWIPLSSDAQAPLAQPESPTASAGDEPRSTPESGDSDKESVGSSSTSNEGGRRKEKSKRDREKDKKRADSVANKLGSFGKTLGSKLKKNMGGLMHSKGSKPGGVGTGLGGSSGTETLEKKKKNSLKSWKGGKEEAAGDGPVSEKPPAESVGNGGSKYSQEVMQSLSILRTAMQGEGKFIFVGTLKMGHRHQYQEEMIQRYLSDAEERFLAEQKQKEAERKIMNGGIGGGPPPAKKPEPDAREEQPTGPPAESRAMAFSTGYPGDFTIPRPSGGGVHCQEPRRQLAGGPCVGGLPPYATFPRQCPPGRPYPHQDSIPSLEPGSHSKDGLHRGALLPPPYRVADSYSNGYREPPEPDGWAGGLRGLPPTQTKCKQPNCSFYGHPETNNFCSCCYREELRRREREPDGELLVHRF
# How it was run: as §1
# PRPF8 = PRPF8 (UniProt Q6P2Q9)
# How it was run: as §1
# PSMD7 = biological target: T3, PSMD7 (UniProt P51665)
# T3 sequence (whole entry): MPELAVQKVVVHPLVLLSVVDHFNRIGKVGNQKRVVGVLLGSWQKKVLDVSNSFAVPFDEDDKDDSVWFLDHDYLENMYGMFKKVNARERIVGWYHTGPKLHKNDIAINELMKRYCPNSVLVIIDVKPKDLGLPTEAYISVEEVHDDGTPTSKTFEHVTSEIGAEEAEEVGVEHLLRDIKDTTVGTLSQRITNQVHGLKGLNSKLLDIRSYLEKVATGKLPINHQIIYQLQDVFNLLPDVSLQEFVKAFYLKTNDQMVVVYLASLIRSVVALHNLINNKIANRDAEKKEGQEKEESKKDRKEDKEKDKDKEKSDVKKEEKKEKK
# How it was run: as §1
# UCHL1 = UCHL1 (UniProt P09936)
# How it was run: as §1
# UCHL3 = biological target: T4, UCHL3 (UniProt P15374)
# T4 sequence (whole entry): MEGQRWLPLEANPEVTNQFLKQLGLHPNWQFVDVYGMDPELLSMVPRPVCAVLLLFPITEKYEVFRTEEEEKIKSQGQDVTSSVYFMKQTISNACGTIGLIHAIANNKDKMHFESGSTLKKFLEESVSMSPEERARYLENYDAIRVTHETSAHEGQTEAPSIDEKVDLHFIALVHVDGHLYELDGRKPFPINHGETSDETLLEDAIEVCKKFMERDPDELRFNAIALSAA
# How it was run: as §1
# UCHL5 = biological target: T5, UCHL5 (UniProt Q9Y5K5)
# T5 sequence (whole entry): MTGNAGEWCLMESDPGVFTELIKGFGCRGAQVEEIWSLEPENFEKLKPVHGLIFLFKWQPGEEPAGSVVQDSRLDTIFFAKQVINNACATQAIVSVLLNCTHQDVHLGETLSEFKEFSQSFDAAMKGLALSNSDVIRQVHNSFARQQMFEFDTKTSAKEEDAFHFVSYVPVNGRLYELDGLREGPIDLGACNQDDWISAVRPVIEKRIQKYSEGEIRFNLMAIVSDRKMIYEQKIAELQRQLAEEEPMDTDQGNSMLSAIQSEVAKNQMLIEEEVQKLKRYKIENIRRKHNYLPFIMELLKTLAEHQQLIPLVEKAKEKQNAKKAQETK
# How it was run: as §1
# USP10 = USP10 (UniProt Q14694)
# How it was run: as §1
# USP15 = biological target: T6, USP15 (UniProt Q9Y4E8)
# T6 sequence (whole entry): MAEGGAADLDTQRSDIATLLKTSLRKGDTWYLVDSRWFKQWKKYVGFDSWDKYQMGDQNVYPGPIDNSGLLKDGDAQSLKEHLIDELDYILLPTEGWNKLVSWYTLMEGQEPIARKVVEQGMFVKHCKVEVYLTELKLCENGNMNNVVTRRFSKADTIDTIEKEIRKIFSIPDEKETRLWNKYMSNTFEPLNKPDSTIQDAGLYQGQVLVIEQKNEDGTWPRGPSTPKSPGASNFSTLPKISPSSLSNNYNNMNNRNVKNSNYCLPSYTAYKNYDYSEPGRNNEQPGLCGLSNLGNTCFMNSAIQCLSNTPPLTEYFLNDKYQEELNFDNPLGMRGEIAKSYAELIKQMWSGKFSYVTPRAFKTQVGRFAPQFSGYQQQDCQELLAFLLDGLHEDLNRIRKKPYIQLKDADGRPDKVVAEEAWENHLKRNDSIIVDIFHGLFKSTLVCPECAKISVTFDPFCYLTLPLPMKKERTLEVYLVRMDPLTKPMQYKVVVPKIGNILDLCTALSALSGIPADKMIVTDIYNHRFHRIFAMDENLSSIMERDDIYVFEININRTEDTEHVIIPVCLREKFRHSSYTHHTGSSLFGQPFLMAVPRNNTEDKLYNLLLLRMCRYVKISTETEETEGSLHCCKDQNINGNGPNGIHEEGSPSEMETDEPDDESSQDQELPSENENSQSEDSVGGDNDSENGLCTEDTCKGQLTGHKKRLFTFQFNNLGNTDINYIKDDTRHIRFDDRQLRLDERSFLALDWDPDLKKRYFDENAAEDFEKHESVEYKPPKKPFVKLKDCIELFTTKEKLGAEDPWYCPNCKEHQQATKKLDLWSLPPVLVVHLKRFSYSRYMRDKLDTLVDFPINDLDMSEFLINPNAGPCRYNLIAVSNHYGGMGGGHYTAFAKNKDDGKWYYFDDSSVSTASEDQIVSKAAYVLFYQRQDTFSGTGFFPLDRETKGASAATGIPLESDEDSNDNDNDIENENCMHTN
# How it was run: as §1
# USP16 = USP16 (UniProt Q9Y5T5)
# How it was run: as §1
# Chain of USP16 (Q9Y5T5 whole entry, looked up): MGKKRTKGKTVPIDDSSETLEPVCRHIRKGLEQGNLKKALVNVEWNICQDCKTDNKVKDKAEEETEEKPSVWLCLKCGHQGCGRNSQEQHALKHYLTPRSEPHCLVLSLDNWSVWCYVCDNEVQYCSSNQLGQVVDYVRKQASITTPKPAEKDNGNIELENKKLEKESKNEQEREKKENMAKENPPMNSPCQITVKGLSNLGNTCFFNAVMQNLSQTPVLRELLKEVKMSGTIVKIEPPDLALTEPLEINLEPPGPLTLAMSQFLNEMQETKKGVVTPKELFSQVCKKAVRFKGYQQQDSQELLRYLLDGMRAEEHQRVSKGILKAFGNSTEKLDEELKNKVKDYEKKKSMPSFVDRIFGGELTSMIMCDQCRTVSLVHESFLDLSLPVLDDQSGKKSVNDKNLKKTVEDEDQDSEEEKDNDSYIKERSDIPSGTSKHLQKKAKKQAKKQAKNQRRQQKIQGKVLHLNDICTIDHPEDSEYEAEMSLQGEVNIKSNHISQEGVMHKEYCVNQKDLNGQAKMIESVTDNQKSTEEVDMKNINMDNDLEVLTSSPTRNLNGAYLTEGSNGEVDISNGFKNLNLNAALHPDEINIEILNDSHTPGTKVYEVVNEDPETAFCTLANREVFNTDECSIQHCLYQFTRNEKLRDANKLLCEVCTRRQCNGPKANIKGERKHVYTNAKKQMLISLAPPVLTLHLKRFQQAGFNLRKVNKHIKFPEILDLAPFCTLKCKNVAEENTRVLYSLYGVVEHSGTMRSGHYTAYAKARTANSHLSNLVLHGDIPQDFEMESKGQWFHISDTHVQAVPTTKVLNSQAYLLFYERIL
# Chain of USP10 (Q14694 whole entry): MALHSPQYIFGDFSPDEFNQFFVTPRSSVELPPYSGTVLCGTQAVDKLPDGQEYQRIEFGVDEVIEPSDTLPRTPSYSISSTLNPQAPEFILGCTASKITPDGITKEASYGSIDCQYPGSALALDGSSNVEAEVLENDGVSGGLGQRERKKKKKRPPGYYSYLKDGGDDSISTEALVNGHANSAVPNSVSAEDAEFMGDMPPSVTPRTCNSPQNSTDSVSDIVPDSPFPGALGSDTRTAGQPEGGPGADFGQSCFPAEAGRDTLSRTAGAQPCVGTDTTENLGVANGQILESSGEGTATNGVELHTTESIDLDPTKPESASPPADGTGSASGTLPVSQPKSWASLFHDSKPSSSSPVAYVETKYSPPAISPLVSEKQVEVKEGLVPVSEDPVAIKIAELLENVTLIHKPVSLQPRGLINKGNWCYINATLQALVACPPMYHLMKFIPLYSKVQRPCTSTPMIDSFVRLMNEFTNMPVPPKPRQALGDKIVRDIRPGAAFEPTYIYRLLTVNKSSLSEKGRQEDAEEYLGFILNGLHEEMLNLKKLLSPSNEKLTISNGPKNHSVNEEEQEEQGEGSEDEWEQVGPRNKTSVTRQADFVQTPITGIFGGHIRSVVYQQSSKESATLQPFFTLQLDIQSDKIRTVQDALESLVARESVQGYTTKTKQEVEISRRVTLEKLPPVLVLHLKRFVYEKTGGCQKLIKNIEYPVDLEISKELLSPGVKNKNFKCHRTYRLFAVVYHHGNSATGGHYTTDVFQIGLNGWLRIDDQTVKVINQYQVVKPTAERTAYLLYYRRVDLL
# Chain of UCHL1 (P09936 whole entry, looked up): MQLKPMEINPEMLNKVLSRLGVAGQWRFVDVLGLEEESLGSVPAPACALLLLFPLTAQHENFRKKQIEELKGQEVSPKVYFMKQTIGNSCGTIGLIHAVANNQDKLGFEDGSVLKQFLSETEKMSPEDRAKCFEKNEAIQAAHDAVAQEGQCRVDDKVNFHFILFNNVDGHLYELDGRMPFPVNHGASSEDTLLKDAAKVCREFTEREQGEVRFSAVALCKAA
smiles,measurement,setting,value
Cc1c(NC(=O)CCl)c(=O)n(-c2ccccc2)n1C,log2 ratio of Biotin-Ahx-Ub-VS probe labelling,OTUD6B,-0.0267
same,log2 ratio of Biotin-Ahx-Ub-VS probe labelling,OTUD7B,-0.0828
same,log2 ratio of Biotin-Ahx-Ub-VS probe labelling,PRPF8,0.192
same,log2 ratio of Biotin-Ahx-Ub-VS probe labelling,PSMD7,-0.0588
same,log2 ratio of Biotin-Ahx-Ub-VS probe labelling,UCHL1,-1.04 (active)
same,log2 ratio of Biotin-Ahx-Ub-VS probe labelling,UCHL3,0.0974
same,log2 ratio of Biotin-Ahx-Ub-VS probe labelling,UCHL5,-0.143
same,log2 ratio of Biotin-Ahx-Ub-VS probe labelling,USP10,-0.099
same,log2 ratio of Biotin-Ahx-Ub-VS probe labelling,USP15,-0.102
same,log2 ratio of Biotin-Ahx-Ub-VS probe labelling,USP16,-0.462
